Bioassay records: PubChem, Broad Institute
An excerpt weighted towards active compounds, which were near 0.53% of everything screened.
TcdB inh = TcdB glycohydrolase inhibitors, primary screen, biochemical, single point, plate reader | inhibition, % at 9.99 µM | TcdB glycohydrolase enzymatic assay | hit rate 0.24% among 350,000 | Toxin B (Clostridioides difficile), P18177; in the data active = inhibition above about 10%
Target sequence (P18177 whole entry, looked up): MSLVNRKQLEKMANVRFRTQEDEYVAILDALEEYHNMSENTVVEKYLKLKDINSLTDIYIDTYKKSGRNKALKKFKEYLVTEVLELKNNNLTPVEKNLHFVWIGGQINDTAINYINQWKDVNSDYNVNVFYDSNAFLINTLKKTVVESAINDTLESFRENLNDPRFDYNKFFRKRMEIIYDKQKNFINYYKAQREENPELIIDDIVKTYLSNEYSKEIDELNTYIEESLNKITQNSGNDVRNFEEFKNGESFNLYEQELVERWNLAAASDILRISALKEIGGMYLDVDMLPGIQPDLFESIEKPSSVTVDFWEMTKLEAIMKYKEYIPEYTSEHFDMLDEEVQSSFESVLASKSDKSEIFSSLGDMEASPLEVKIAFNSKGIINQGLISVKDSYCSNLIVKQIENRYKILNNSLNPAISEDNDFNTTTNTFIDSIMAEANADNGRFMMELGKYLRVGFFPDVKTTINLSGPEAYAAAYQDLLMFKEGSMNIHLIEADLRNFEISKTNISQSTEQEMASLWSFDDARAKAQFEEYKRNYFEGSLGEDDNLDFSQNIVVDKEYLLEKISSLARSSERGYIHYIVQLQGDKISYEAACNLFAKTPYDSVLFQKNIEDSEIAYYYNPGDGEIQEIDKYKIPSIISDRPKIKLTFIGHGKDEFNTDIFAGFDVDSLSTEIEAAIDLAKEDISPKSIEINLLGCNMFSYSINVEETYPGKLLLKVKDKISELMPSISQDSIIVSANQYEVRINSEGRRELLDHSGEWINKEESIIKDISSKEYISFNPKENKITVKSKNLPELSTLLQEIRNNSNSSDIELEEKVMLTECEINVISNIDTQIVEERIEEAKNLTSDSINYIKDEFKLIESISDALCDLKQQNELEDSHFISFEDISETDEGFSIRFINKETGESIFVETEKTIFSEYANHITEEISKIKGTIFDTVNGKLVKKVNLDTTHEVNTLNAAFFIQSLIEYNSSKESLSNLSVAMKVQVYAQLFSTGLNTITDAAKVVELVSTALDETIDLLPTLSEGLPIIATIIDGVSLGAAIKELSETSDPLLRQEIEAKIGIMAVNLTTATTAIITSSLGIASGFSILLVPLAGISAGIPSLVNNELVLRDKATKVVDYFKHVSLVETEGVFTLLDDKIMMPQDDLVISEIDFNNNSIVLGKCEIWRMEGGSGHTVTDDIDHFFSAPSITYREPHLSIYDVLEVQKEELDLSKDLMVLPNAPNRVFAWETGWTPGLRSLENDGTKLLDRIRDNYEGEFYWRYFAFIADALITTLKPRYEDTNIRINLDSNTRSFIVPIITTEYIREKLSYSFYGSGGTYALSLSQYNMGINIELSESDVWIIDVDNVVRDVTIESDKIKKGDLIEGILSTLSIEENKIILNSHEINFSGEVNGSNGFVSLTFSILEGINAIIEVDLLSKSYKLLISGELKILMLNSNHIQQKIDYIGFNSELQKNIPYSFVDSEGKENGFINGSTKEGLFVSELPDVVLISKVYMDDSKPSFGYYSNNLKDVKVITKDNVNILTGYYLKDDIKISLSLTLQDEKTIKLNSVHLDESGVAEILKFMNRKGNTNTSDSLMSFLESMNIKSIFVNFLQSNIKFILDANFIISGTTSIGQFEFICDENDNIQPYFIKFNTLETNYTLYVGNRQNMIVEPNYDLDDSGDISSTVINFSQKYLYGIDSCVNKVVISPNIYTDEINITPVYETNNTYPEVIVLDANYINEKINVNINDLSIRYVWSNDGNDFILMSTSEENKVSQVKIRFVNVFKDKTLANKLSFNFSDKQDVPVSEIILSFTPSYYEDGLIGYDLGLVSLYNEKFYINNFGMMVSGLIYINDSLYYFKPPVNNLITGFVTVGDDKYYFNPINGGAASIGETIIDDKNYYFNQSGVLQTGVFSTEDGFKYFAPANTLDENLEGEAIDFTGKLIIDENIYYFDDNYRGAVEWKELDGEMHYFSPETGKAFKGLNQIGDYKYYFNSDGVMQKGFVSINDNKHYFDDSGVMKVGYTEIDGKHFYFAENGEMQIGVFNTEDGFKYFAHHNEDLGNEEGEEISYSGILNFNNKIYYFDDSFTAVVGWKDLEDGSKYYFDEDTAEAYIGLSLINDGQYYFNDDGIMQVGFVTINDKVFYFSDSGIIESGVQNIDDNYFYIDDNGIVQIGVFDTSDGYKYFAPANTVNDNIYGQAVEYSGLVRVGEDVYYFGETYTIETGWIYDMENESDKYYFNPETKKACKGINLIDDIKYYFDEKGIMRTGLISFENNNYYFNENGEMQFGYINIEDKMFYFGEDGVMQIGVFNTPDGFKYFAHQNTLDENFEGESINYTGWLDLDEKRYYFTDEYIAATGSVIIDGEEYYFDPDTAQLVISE
PrP 5UTR inh = inhibition of PrP 5' UTR reporter expression; cell-based PrP 5' UTR mRNA reporter, plate reader; inhibition, % (no concentration beside the values); hit rate 0.35% among 340,000; in the data active = inhibition above about 52%
Yp Topo-I inh = Yersinia pestis topoisomerase I inhibitors, primary screen, biochemical, cleavage product accumulation, plate reader, single point | DNA topoisomerase I (Yersinia pestis CO92) | Y. pestis Topo-I cleavage product accumulation | activity, % at 10 µM | hit rate 0.064% among 360,000 | AID 504884, 2011; in the data active = activity above about 50%, passing the limit was not always enough; inconclusive = no clear call, values can overlap the other calls
BioA inh = M. tuberculosis BioA enzyme inhibitors, primary screen, biochemical, plate reader, single point, HTS | inhibition, % at 9.99 µM | hit rate 0.096% among 360,000 | purified M. tuberculosis BioA enzyme; in the data active = inhibition above about 40%; inconclusive = no clear call, values can overlap the other calls
PrP 5UTR single = prion 5' UTR mRNA inhibition, cherry-pick retest; shares compounds with PrP 5UTR inh; AID 504592, 2011; hit rate 48% among 1,100; cell-based prion protein 5' UTR reporter, plate reader; inhibition, % at 2.5 µM; in the data active = inhibition above about 54%; inconclusive = no clear call, values can overlap the other calls
Each line names hits and unclear results; the compound was inactive in the other large screens (follow-up assays come after a bar, where shown).

CCN(C[C@H]1[C@H](c2ccccc2)[C@H](CO)N1C(C)=O)C(=O)NC(C)C	none (no result: PrP 5UTR inh, Yp Topo-I inh)
COc1ccc(NC(=O)Nc2ccc3c(c2)C(=O)N([C@H](C)CO)C[C@H](C)[C@@H](CN(C)C(=O)Nc2ccc(C(F)(F)F)cc2)O3)cc1	none
CC(=O)N1CC2(C1)[C@@H](c1ccc(-c3ccccc3C)cc1)[C@@H](CO)N2C(=O)CC1CC1	none (no result: PrP 5UTR inh, Yp Topo-I inh, BioA inh)
O=C(NC(=S)N1CCN(CCO)CC1)C12CC3CC(CC(C3)C1)C2	PrP 5UTR inh 80 | PrP 5UTR single inactive
Cc1c(C)c2ccc(OCC(=O)Nc3ccccn3)c(C)c2oc1=O	PrP 5UTR inh 93 | PrP 5UTR single 94
COc1ccc(/C=C/CN2CCN(Cc3ccccc3)C(CCO)C2)cc1 (configuration not stated)	PrP 5UTR inh 75.7 (no result: BioA inh) | PrP 5UTR single inactive
CCCC#Cc1ccc([C@H]2[C@H](CO)N3C(=O)CN(C(=O)NC4CCCC4)C[C@@H]23)cc1	none (no result: PrP 5UTR inh, Yp Topo-I inh, BioA inh)
O=C1CC(C(=O)Nc2cc(Cl)ccc2Cl)n2ncnc2N1 (configuration not stated)	PrP 5UTR inh 78.2 (no result: BioA inh) | PrP 5UTR single inactive
COc1ccc(S(=O)(=O)n2ccc(-c3cnc(-c4ccccc4)s3)n2)cc1	none (no result: TcdB inh)
C[C@@H]1CN([C@H](C)CO)S(=O)(=O)c2ccc(-c3ccncc3)cc2O[C@H]1CN(C)Cc1ccc(Oc2ccccc2)cc1	none (no result: PrP 5UTR inh, Yp Topo-I inh)
Cc1ccc(S(=O)(=O)Nc2ccc3c(c2)C(=O)N([C@@H](C)CO)C[C@H](C)[C@@H](CN(C)Cc2ccc4c(c2)OCO4)OCCCC[C@H](C)O3)cc1	none (no result: PrP 5UTR inh, Yp Topo-I inh)
COC(=O)CCn1nnc(-c2ccc(C(C)C)cc2)n1	PrP 5UTR inh 73 (no result: TcdB inh, BioA inh) | PrP 5UTR single 70
O=C(c1ccc(F)cc1)N1CCOCC1	PrP 5UTR inh 69 | PrP 5UTR single inactive
COC(=O)c1cn(NC(=O)c2ccccc2[N+](=O)[O-])c(=O)c2ccccc12	PrP 5UTR inh 55.9 | PrP 5UTR single inactive
O=c1cc(-c2ccc(Cl)c(Cl)c2)[nH][nH]1	PrP 5UTR inh 57 (no result: TcdB inh) | PrP 5UTR single inactive
O=C(C[C@@H]1CC[C@H](NC(=O)C2CC2)[C@@H](CO)O1)NCc1ccccc1Cl	none (no result: PrP 5UTR inh, Yp Topo-I inh)
CC(C)(C)C1C/C(=C/c2ccccn2)C(=O)/C(=C/c2ccccn2)C1 (configuration not stated)	PrP 5UTR inh 92 (no result: TcdB inh) | PrP 5UTR single 97
O=c1c2ccccc2cnn1CCOc1ccccc1	PrP 5UTR inh 71 (no result: TcdB inh) | PrP 5UTR single 70
COc1ccc(-c2ccc3c(c2)C2CC3CCN2C(=O)C2CCCCC2)cc1 (configuration not stated)	none
O=C(CSc1cn(CCNC(=O)c2ccccc2F)c2ccccc12)NCC1CCCO1 (configuration not stated)	none
Cc1ccc(-c2nc(-c3ccccn3)no2)cc1Cl	PrP 5UTR inh 72 (no result: TcdB inh) | PrP 5UTR single 64
CCC(=O)N[C@@H]1C[C@@H]2O[C@H](CO)CC[C@@H]2O[C@@H]1CCc1ccc(-c2cccc(OC)c2)cc1	none (no result: PrP 5UTR inh, Yp Topo-I inh, BioA inh)
CC(=O)OC1CC2(O)C3CCC4CC(O)CCC4(C)C3CCC2(C)C1C1=CC(=O)OC1 (configuration not stated)	PrP 5UTR inh 86.2 (no result: BioA inh) | PrP 5UTR single 80.4
O=C(Nc1nc2ccccc2[nH]1)c1ccc(F)cc1	none (no result: BioA inh)
CCOc1ccc(N(CC(=O)N2CCc3ccccc32)S(=O)(=O)c2c(C)noc2C)cc1	PrP 5UTR inh 79 | PrP 5UTR single inactive
O=C(NCCS(=O)(=O)NCCc1ccccc1)c1ccc2c(c1)OCO2	none
NC1=C(Cl)C(=O)c2ccccc2C1=O	none (no result: BioA inh)
CCN(CCO)c1ccc(N=Nc2cc(C)[nH]n2)cc1	PrP 5UTR inh 61 (no result: BioA inh) | PrP 5UTR single 62
CC(C)Oc1ccc(C(=O)Nc2nc3ccccc3[nH]2)cc1	PrP 5UTR inh 60.9 | PrP 5UTR single 61.7
O=C(C[C@H]1CC[C@@H](NC(=O)C2CCOCC2)[C@@H](CO)O1)NCc1ccccc1Cl	none (no result: PrP 5UTR inh, Yp Topo-I inh)
Cc1cc(C)cc(N(CC(=O)N2CCn3c2nc2ccccc23)S(=O)(=O)c2c(C)noc2C)c1	PrP 5UTR inh 67 | PrP 5UTR single inactive
O=c1c2ccccc2oc2cc(C#CC3(O)CCCCC3)ccc12	PrP 5UTR inh 70 | PrP 5UTR single 55
C[C@@H]1CN([C@H](C)CO)S(=O)(=O)c2ccc(C3=CCCCC3)cc2O[C@H]1CN(C)Cc1ccccc1F	none (no result: PrP 5UTR inh, Yp Topo-I inh)
CC(C)NC(=O)N1CC[C@@H]2[C@@H](CO)N(C)c3ccc(-c4cccc(F)c4)cc3[C@@H]21	none (no result: TcdB inh, PrP 5UTR inh, Yp Topo-I inh)
O=c1c2ccccc2sc2ccc(C#CC3(O)CCCCC3)cc12	PrP 5UTR inh 92 | PrP 5UTR single 86
COc1ccc(C[C@H]2NC[C@H](O)[C@H]2OC(C)=O)cc1	PrP 5UTR inh 92.3 | PrP 5UTR single 95.8
O=C(O)CSCC(=O)Nc1ccc(C2CCCCC2)cc1	PrP 5UTR inh 53 (no result: TcdB inh) | PrP 5UTR single 54
CCCNC(=O)C[C@H]1CC[C@@H]2[C@H](COc3ccc(NC(=O)CC)cc3C(=O)N2C)O1	none (no result: PrP 5UTR inh, Yp Topo-I inh)
C[C@H]1CN([C@@H](C)CO)C(=O)c2cccc(NS(=O)(=O)c3ccc(F)cc3)c2O[C@@H]1CN(C)C(=O)Nc1cccc2ccccc12	none (no result: PrP 5UTR inh, Yp Topo-I inh, BioA inh)
COc1ccccc1-c1cn(CC[C@H]2CC[C@H](NC(=O)C3CCCC3)[C@H](CO)O2)nn1	none (no result: PrP 5UTR inh, Yp Topo-I inh, BioA inh)
Cc1ccc(-c2nc(-c3ccccn3)no2)cc1	PrP 5UTR inh 86 (no result: TcdB inh) | PrP 5UTR single 91
Cn1ncnc2c(=O)n(C)c(=O)nc1-2	PrP 5UTR inh 95.9 (no result: TcdB inh) | PrP 5UTR single 97.6
COc1ccc(NC(=O)N(C)C[C@H]2Oc3ccc(NS(C)(=O)=O)cc3C(=O)N([C@@H](C)CO)C[C@@H]2C)cc1	none (no result: PrP 5UTR inh, Yp Topo-I inh)
C[C@@H]1CN([C@@H](C)CO)C(=O)c2cc(NS(=O)(=O)c3cn(C)cn3)ccc2O[C@@H](C)CCCCO[C@@H]1CN(C)C(=O)c1ccncc1	none (no result: PrP 5UTR inh, Yp Topo-I inh)
Cc1ccc(SCc2cc(=O)[nH]c(Nc3nc(C)c4ccccc4n3)n2)cc1	none (no result: TcdB inh, BioA inh)
